CYP2C9 inh: inhibitors of human CYP2C9; CYP2C9 Supersomes, luciferin-H conversion, luminescence; AID 777; inhibition, % at 5 µM; actives 20% (n = 96,000); P11712;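 active means blocking of liver enzyme CYP2C9 beyond about 50% at 5 µM, limit read from the data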
CYP2C9 act: CYP2C9 (human) activation; P11712; recombinant CYP2C9, luciferin-H conversion, luminescence; active compounds read high; factor 1 = untreated enzyme, 0 = blocked; activation factor at 5 µM; actives 1.4% (n = 96,000); AID 1024;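 active means activation factor of 2 or more for CYP2C9 at a 5 µM dose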
CYP2C19 inhib: human CYP2C19 inhibition; AID 778; inhibition, % at 5 µM; actives 21% (n = 96,000); CYP2C19 Supersomes, luciferin-H EGE luminescence, 30 min; P33261;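 active means CYP2C19 inhibition above a set limit at 5 µM in the primary screen, cut at about 50% in these data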
Target sequence (P33261 whole entry, looked up): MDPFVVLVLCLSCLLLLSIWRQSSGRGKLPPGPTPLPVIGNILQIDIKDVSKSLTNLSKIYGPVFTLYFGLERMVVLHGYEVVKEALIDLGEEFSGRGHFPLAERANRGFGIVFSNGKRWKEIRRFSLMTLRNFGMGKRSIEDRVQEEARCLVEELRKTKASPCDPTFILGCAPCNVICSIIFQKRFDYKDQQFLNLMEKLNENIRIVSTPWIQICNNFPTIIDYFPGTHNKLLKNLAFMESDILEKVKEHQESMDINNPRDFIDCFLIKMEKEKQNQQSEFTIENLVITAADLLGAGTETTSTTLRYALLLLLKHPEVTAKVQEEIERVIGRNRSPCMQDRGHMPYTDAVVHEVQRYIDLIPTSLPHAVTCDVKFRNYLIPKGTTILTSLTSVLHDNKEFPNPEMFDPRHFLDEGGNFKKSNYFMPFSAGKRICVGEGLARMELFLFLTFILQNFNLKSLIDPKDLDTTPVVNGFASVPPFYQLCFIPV
CYP2C19 act: increases human CYP2C19 enzyme activity | 96,000 tested, under 10 active | activation factor at 5 µM | P33261 | recombinant CYP2C19, luciferin-H EGE luminescence; active compounds read high; 0 = fully inhibited enzyme, 1 = untreated enzyme;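 active means activation factor of at least 2 at 5 µM in the primary screen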
Pyk2 oligo antag: blocks oligomerization of human Pyk2 in cells; actives 0.83% (n = 99,000); Q14289; AID 1347419; z-score (the deposit names both 25 µM and 10 µM); Q293 cells, Pyk2 FERM NanoBiT luminescence; active compounds read low;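 active means Z-score of -3 or lower, scaled per plate to the spread of control and sample wells; inactive means z-score above -3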;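 further: negative z-score means lost luminescence so less FERM oligomerization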
Of the large screens only hits and unclear results are named; the others gave an inactive call. Most compounds without a hit are left out; they make up all but 28% or so of the library.

O=C(COC(=O)c1cc(S(=O)(=O)N2CCOCC2)ccc1O)NCCc1ccccc1	CYP2C9 inh 83
CC(=O)NC(NC(=S)Nc1ccc(N=Nc2ccccc2)cc1)C(Cl)(Cl)Cl (stereo not drawn)	none
COc1cccc(-n2c(SCc3cc(=O)oc4cc(O)c(O)cc34)nc3ccccc3c2=O)c1	none (no result: CYP2C9 inh, CYP2C9 act, CYP2C19 inhib, CYP2C19 act)
Cc1ccc(S(=O)(=O)N(C)c2ccc(OCC(=O)NCc3ccco3)cc2)cc1	CYP2C9 inh 92.6
CCOC(=O)C1CCN(CCC(=O)Nc2ccccc2)CC1	none (no result: CYP2C9 inh, CYP2C9 act, CYP2C19 inhib, CYP2C19 act)
N#Cc1c(N)oc(-c2ccc3c(c2)OCO3)c1-c1ccc2c(c1)OCO2	CYP2C9 inh 86.8, CYP2C19 inhib 95.6
CC(=O)Oc1ccc2ccccc2c1C(NC(=O)C(C)C)c1cccc([N+](=O)[O-])c1 (stereo not drawn)	none
CCCC(c1nnnn1C(C)(C)CC)N1CCN(C2CCCC2)CC1 (stereo not drawn)	CYP2C19 inhib 59.8
CC(=O)c1ccc(NC(=S)N2C(C)CCCC2C)cc1 (stereo not drawn)	none (no result: Pyk2 oligo antag)
COCCCNC(=O)CSC1=Nc2ccccc2C2=NC(CC(=O)NCc3ccccc3)C(=O)N12 (stereo not drawn)	none
CCC1CCCCN1C(=O)CSc1nnc(CNC(=O)c2cc(OC)c(OC)c(OC)c2)o1 (stereo not drawn)	none
CCOC(=O)c1c(/N=C/N(C)C)sc(C(=O)OC)c1C	CYP2C19 inhib 77.8
CC(C)(C)c1cc(Cc2ccccc2)[nH]n1	CYP2C19 inhib 82
COc1ccc(Cc2nnc(NC(=O)c3cccs3)s2)cc1	CYP2C9 inh 68.7
Cn1c(NCc2cccs2)nc2ccccc21	CYP2C19 inhib 52.5
O=C(COC(=O)Cc1ccc(Cl)cc1Cl)Nc1ccccc1OC(F)F	none (no result: CYP2C9 inh, CYP2C9 act, CYP2C19 inhib, CYP2C19 act)
O=C(CN1CCCC1)N1CCCc2c1c(=O)oc1ccc(OCc3ccccc3)cc21	none
CCN(CC)CCNC(=O)CCc1n[nH]c(=O)c2ccccc12	none
O=C(Nc1nc2ccccc2s1)C1CC(=O)N(c2ccc(Br)cc2)C1 (stereo not drawn)	none
CCOC(=O)c1cnc2cc(C)nn2c1-c1ccccc1	none
Cc1c(C)n(C(=O)CN2CCC(C(N)=O)CC2)c2ccccc12	none
CCC(C)(C)n1nnnc1C(c1cccc(C#N)c1)N1CCN(c2cc(C)ccc2C)CC1 (stereo not drawn)	CYP2C9 inh 70.2, CYP2C19 inhib 51.9
Cc1ccc(-c2ccc(SCC(=O)Nc3nonc3C)nn2)cc1	CYP2C9 inh 86.3
COc1ccc(N/C(N)=N/c2nc(CSc3ccc(Cl)cc3)cc(=O)[nH]2)cc1	CYP2C19 inhib 66
Cc1onc(-c2ccccc2)c1-c1n[nH]c(=S)n1-c1ccccc1	none (no result: CYP2C9 inh, CYP2C9 act, CYP2C19 inhib, CYP2C19 act)
O=C(CSc1ccc2c(c1)OCCO2)NC(=O)NC1CCCC1	CYP2C9 inh 72, CYP2C19 inhib 94
COc1ccccc1C1CC(c2ccc(Cl)cc2Cl)Nc2nc(N)nn21 (stereo not drawn)	CYP2C19 inhib 83 (no result: Pyk2 oligo antag)
COc1ccc(N(CC(=O)NC2CCCCC2)C(=O)CNC(=O)c2ccco2)cc1OC	none (no result: CYP2C9 inh, CYP2C9 act, CYP2C19 inhib, CYP2C19 act)
CN(C)S(=O)(=O)CC12CCC(CC1=O)C2(C)C (stereo not drawn)	none
Cc1c(NC(=O)COC(=O)c2cc3c4ccccc4n(C)c3s2)c(=O)n(-c2ccccc2)n1C	none
CC(=O)Nc1ccc(S(=O)(=O)NC(C(=O)O)C2=CCC=CC2)cc1 (stereo not drawn)	none
COc1ccc(OC)c(S(=O)(=O)N(C)CC(=O)O)c1	none
COc1ccc(-n2nnnc2SCC(=O)NCc2ccco2)cc1OC	CYP2C9 act 2.2
CCCCCNC(=O)N[C@H](C(=O)O)C(C)C	none (no result: CYP2C9 inh, CYP2C9 act, CYP2C19 inhib, CYP2C19 act)
COc1ccccc1CNC(=O)c1ccccc1N	CYP2C19 inhib 52.6
CC(C)CC(NC(=O)C1CCCCC1)C(=O)N1CCN(c2ccccn2)CC1 (stereo not drawn)	none
NNc1nnc(-c2ccccc2)c(-c2ccccc2)n1	CYP2C9 inh 79, CYP2C19 inhib 88
O=C1CCCN1CCC1CCN(C(=O)Nc2ccccc2)CC1	none
CCC(C)Nc1nc2c(c(=O)n(C)c(=O)n2C)n1Cc1ccc(F)cc1 (stereo not drawn)	none
O=C1CC(N2CCN(c3ccccn3)CC2)C(=O)N1CC(c1ccccc1)c1ccccc1 (stereo not drawn)	none (no result: CYP2C9 inh, CYP2C9 act, CYP2C19 inhib, CYP2C19 act)
O=C(CCl)c1ccc(Cc2ncc(C(F)(F)F)cc2Cl)s1	none
COc1ccc(NC(=O)C(F)(F)F)cc1OC	none
CCC1(CC)C(=O)N(C)C(=O)NC1=Nc1ccccc1	none
Cc1ccc(-n2nnnc2SCc2nnc(-c3ccccc3Br)o2)c(C)c1	CYP2C9 inh 56, CYP2C19 inhib 66
Cc1nnc(NC(=O)Cc2ccc(OCc3c(C)noc3C)cc2)s1	none
COc1ccc(Cc2nnn(CC(=O)O)n2)cc1	none
Cn1c(SCCCC(=O)c2ccc(Br)cc2)nnc1-c1ccncc1	CYP2C9 inh 93.0, CYP2C19 inhib 74.8
Cc1nnc(SCc2cccs2)[nH]c1=O	none (no result: CYP2C9 inh, CYP2C9 act, CYP2C19 inhib, CYP2C19 act)
COc1ccc(NC(=O)c2ccc(N(C)S(C)(=O)=O)cc2)cc1OC	none
Cc1ccc(CSCC(=O)N2CCN(Cc3ccc4c(c3)OCO4)CC2)cc1	none (no result: CYP2C9 inh, CYP2C9 act, CYP2C19 inhib, CYP2C19 act)
Fc1ccc(-n2c(Cc3ccccc3)nnc2SCc2nc(-c3cccs3)no2)cc1	CYP2C9 inh 74.5
c1ccc(-n2nnnc2Oc2cccc3cccnc23)cc1	CYP2C9 act 2.7, CYP2C19 inhib 90
COc1ccc(C(C)=O)cc1CSc1nnc(-c2ccccc2O)n1-c1ccccc1	CYP2C9 inh 53.3
O=C(CC(c1ccccc1)c1ccccc1)Nc1ccc2c(c1)OCCO2	CYP2C9 inh 52.1
COc1ccccc1C(=O)Nc1cc2ccccc2oc1=O	none
Cc1ccc(-n2cc3c(-c4cccc(Br)c4)nnc(C)c3n2)cc1	CYP2C9 inh 92, CYP2C19 inhib 77
C=CCc1c(OC)ccc2ccc(=O)oc12	CYP2C9 act 2.2, CYP2C19 inhib 57
COc1cc2c(cc1OC)CN(C(=O)CCCOc1ccc(Cl)cc1Cl)CC2	CYP2C9 inh 56.6
COc1ccc(Cl)c(NCCC(=O)O)c1	none (no result: CYP2C9 inh, CYP2C9 act, CYP2C19 inhib, CYP2C19 act)
CSCC[C@H](NC(=O)OC(C)(C)C)c1nnc(SCC(=O)Nc2ccc(C)cc2C)o1	none
COCCn1c(SCC(=O)N2CCCc3ccccc32)nc2cccnc21	none
Cc1ccc(Cn2ccc(=O)c(Cc3c(Cl)cccc3Cl)c2C)cc1	none
CC1(C)CC(=O)c2cnn(-c3nc4ccccc4[nH]3)c2C1	CYP2C9 inh 56, CYP2C19 inhib 80
O=C1CN(C(=O)CN2CCOCC2)C(c2ccccc2)c2cc(Br)ccc2N1 (stereo not drawn)	CYP2C9 inh 68.0, CYP2C19 inhib 64.8 (no result: Pyk2 oligo antag)
CNC(=O)COc1ncnc2sc(C)c(C)c12	none
CCCSc1nnc(Cn2c(=O)sc3ccccc32)n1-c1ccccc1	CYP2C9 inh 67.9, CYP2C19 inhib 82.5 (no result: Pyk2 oligo antag)
Cn1c2c(c(=O)n(C)c1=O)C(NC(=O)c1ccco1)(C(F)(F)F)C(=O)N2 (stereo not drawn)	none
Cc1ccccc1-c1nnn(CC(=O)NCc2ccc3c(c2)OCO3)n1	CYP2C9 inh 81.9

Assay outcomes from PubChem.
